Drawing on PubChem BioAssay AID485317 (Broad Institute, 2010), this text covers inhibition for 93 compounds.

The structures appear in SMILES notation. Screen size: about 290,000 compounds; about 11,000 (3.8%) were called active. The sample as a whole holds a higher share of actives than the screen did. Unmarked numbers belong to inactive results.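 The calls were made as follows: active = mean replicate inhibition above about 79%, with every replicate also reaching it (limit read from the data); inconclusive = only one of the two criteria met; inactive = mean below limit and not every replicate reaching it.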

FAD-linked sulfhydryl oxidase ALR (Homo sapiens), sequence (P55789 whole entry, looked up): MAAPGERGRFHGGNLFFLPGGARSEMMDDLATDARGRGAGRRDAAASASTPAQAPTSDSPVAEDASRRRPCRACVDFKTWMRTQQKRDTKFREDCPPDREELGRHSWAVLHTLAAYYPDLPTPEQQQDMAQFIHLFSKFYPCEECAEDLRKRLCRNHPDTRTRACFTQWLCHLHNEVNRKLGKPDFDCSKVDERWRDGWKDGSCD

This test has as its target FAD-linked sulfhydryl oxidase ALR (Homo sapiens) (UniProt P55789). The test is described as follows: inhibitors of human ALR sulfhydryl oxidase, primary screen, biochemical, H2O2 detection, HRP-luminol luminescence, single point (AID 485317). The settings on record: purified ALR, DTT oxidation, active compounds read high, concentration not given here.
A word on the inhibition: it is the change of the read-out against control, counted positive when it falls. With `CCCCCCc1cc2cc(-c3nnc(-c4ccccc4)o3)c(=O)oc2cc1O`, the inhibition was 1.08%. For the compound `COc1ccc(C2CC(c3cccs3)=NN2c2ccccc2)cc1` (stereo not drawn), the inhibition was 97.6% (active). For `C=CCSc1nnc2c(n1)-c1cccc3cccc-2c13` the value was 9.81%; for `COc1ccccc1-c1sc2ccccc2c1C#CC1(O)CCCCC1`, -3.52%; for `CCOc1cccc(/C=N/N2C(=O)CSC2=S)c1O`, 92.9% (active). For `CCSC1=NCCN1S(=O)(=O)c1ccc(F)cc1` the value was -3.09%. As for `COc1cc(/C=N/n2c(C)n[nH]c2=S)ccc1OCc1ccccc1`, the inhibition was 97% (active). The result for `O=C(NCCS(=O)(=O)N1CCN(c2ccc(F)cc2)CC1)c1ccc2c(c1)OCO2` reads 1.71%. As for `CN(Cc1c(F)cccc1Cl)C(=O)CNC(=O)c1ccc2c(c1)OCO2`, the inhibition is 1.35%. Turning to `CC(OC(=O)c1ccc(-n2cnnn2)cc1)C(=O)NCc1ccccc1` (stereo not drawn), the inhibition was 0.686%. For `CSc1ncccc1C(=O)Nc1ccc2c(c1)OCO2` the value was -7.77%; for `CC1=NN(C(=O)c2ccccc2Br)C(O)(c2cccnc2)C1` (stereo not drawn), -2.8%. On to `Cn1c(SCC(=O)Nc2nccs2)nnc1-c1cccnc1`, for which the inhibition was 2.9%. The result for `Cc1nc2nc(SCC(=O)c3ccccc3)[nH]c2cc1Br` reads -4.01%; that for `O=C(CCNC(=O)c1ccccc1)NN=Cc1ccc(Br)o1`, -2.22%; that for `CCOc1ccc(/C=N/NC(=O)CSc2ccccn2)cc1O`, 98.9% (active). The result for `Cc1nc(-c2ccc([N+](=O)[O-])cc2)c(-c2ccccc2)o1` reads 97.6% (active).

Take `CCc1nnc(NS(=O)(=O)c2ccc(NS(=O)(=O)c3ccccc3)cc2)s1`: the inhibition was 35.6%. On to `Cc1nn(-c2ccccc2)nc1C(=O)OCC(=O)N1CCCCC1C` (stereo not drawn), for which the inhibition was 0.513%. As for `Nn1c(SCC(=O)Nc2nccs2)nncc1=O`, the inhibition is 98.8% (active). Take `C=CCSc1nc2c(c(=O)[nH]c(=O)n2C)n1Cc1ccccc1`: the inhibition was -5.44%.

Take `Cc1noc(C)c1S(=O)(=O)N(C)C[C@H]1Oc2ccc(NC(=O)C3CCCCC3)cc2C(=O)N([C@H](C)CO)C[C@@H]1C`: the inhibition is 0.231%. For `Cc1nn(C)cc1C(=O)c1ccccc1` the value was -7.74%. For `Cc1ccc(-c2n[nH]c(=S)n2/N=C/c2cc3c(cc2[N+](=O)[O-])OCO3)cc1`, the inhibition is -5.58%. For `O=C(CNC(=O)C12CC3CC(CC(C3)C1)C2)OCC(=O)N1CCCCC1` the value was -2.51%; for `CC1(C)C/C(=N/Nc2ccc([N+](=O)[O-])cc2[N+](=O)[O-])C(C)(C)O1`, -14.3%; for `CN(C(=O)CSc1nnc(-c2ccc3c(c2)OCO3)o1)C1CCS(=O)(=O)C1` (stereo not drawn), -1.02%. The result for `O=C(CSc1nnc(Nc2ccccc2F)s1)NC1CCCC1` reads -1.36%; that for `O=C(O)CCC(=O)Nc1ccc(N2CCOCC2)cc1`, -4.54%; that for `Cc1ccc(NC(=O)CSc2nn3c(=O)c(C)nnc3s2)cc1Cl`, 98.9% (active). For `Cc1ccc(/C=N/NC(=O)CSc2ccccn2)o1` the value was 3.05%.

As for `Cc1ccc(-c2csc(-c3cc(C)on3)n2)cc1`, the inhibition is -0.833%. With `CN(C(=O)CSc1cccc[n+]1[O-])C1CCCCC1`, the inhibition was -8.28%. For `CCC(=O)NC(=S)Nc1ccc(NC(=O)c2ccco2)c(Cl)c1` the value was -18.1%; for `COc1ccccc1N1CCN(C(=O)C2Cc3ccccc3CN2C(=O)c2ccco2)CC1` (stereo not drawn), 19.8%; for `Cc1c(C(=O)NC(=S)NCc2cccnc2)oc2ccccc12`, 93.3% (active). Consider `COc1cccc(COC(=O)C2CCN(S(=O)(=O)c3cccs3)CC2)c1OC`, for which the inhibition was -64%. For `CCOC(=O)N1CCN(CC(=O)c2c(C)[nH]c3ccccc23)CC1` the value was -13%; for `Cn1c(CC2Sc3ccccc3NC2=O)nnc1SCC(=O)c1ccc(Cl)cc1` (stereo not drawn), 92.8% (active). The result for `O=C(COc1ccc(F)cc1Br)NCC1COc2ccccc2O1` (stereo not drawn) reads -3.27%. Turning to `COc1cc(C2C(C(=O)c3ccc(C)o3)=C(O)C(=O)N2CCc2ccccc2)ccc1O` (stereo not drawn), the inhibition is 51.3%. For `CCC(=O)N1CCc2cc(S(=O)(=O)CCC(=O)N3CCN(c4ccccc4F)CC3)ccc21` the value was 5.15%; for `CCC1(C)NC(=O)N(CC(=O)N2CCN(c3cccc(Cl)c3)CC2)C1=O` (stereo not drawn), 1.58%. As to `O=C1OC(/C=C/c2ccccc2)=NC/1=C/c1ccco1`, the inhibition was 9.93%. For `O=C(COC(=O)c1ccccn1)NNC(=O)c1ccc(Br)cc1` the value was -1.13%. Turning to `CCC(CO)Oc1cc(NC(=O)c2ccc(Cl)cc2)c2ncn(C(C)C)c2c1` (stereo not drawn), the inhibition is -2.2%.

For `CC1CCCN(C(=O)c2cc(-c3ccco3)nc3ccccc23)C1` (stereo not drawn), the inhibition was 6.96%.

Turning to `CCN(CC(=O)Nc1ccc(OC)cc1)C(=O)c1ccc(=O)n(Cc2ccccc2)n1`, the inhibition was 0.415%. As for `O=[N+]([O-])c1cccc(S(=O)(=O)NCc2ccccn2)c1`, the inhibition was -12.1%. Take `CCn1c(SCc2ccccc2)nc2cc(OC)c(OC)cc2c1=O`: the inhibition is -2.54%. As for `Cc1cc(NC(=O)COc2ccc(Cl)cc2Cl)n(CCC#N)n1`, the inhibition is -11.3%.

Consider `Cc1cccc(C)c1-n1c(C)cc(/C=C2\C(=O)NN(c3ccccc3)C2=O)c1C`, for which the inhibition is 21.8%. Regarding `O=S(=O)(NCCS(=O)(=O)N1CCN(c2ccccc2)CC1)c1ccc(F)cc1`, the inhibition is -11.7%. In the case of `CCCn1nc(C(=O)NNC(=O)CCOc2ccccc2OCC)c2ccccc2c1=O`, the inhibition is 16.7%. For `CC(=O)c1nn(-c2ccc(C)cc2)cc1C(=O)c1cccc(Br)c1` the value was -13.6%.

Regarding `Cn1c(-c2sc3cc(C(F)(F)F)cnc3c2-c2ccccc2)n[nH]c1=S`, the inhibition was 96.3% (active). For `COc1ccc(-n2cc(CNC3CCOCC3)c(-c3cccc(F)c3)n2)cc1`, the inhibition was -7%. The result for `Cc1nn(C)c(C)c1NS(=O)(=O)c1ccc(OC(F)(F)F)cc1` reads -3.04%. In the case of `COc1ccc(CNC(=O)COC(=O)CCS(=O)(=O)c2ccc(C)cc2)cc1OC`, the inhibition was 2.97%.

In the case of `N#CCC(=O)N/N=C/c1ccc(SCC(=O)Nc2ccccc2)o1`, the inhibition is 93.3% (active). Take `COC(=O)c1c(-c2ccsc2)oc2ccc(-c3cc(OC)c(OC)c(OC)c3)cc12`: the inhibition is -1.82%.

`COc1ccccc1C1=CC(=O)C[C@H](c2ccc(F)cc2)C1`: the inhibition is -1.43%. As for `CC(C)c1nc(SCC(=O)Nc2cccc(C(=O)O)c2)c2c3c(sc2n1)CCCC3`, the inhibition was 98.2% (active). The result for `S=c1[nH]nc(-c2cc(-c3ccsc3)n[nH]2)n1-c1ccccc1` reads 67.2%; that for `Cc1cc(C(=O)COC(=O)CNC(=O)c2ccc(F)cc2)c(C)n1Cc1ccco1`, -2.4%. For `Cc1cc(C)c(NC(=O)CSc2nc3ccncc3[nH]2)c(C)c1` the value was 0.095%; for `Cc1ccc(-c2nc(C)sc2CC(=O)O)cc1`, 99.3% (active).

In the case of `CSc1ncccc1C(=O)Nc1cccc(S(=O)(=O)N2CCOCC2)c1`, the inhibition is -2.48%. As for `CCc1noc(C)c1C(=O)NNC(=O)c1ccc(F)cc1`, the inhibition was 0.314%. For `CCc1ccc(Nc2n[n+](-c3ccccc3)c(-c3cccc(Cl)c3Cl)s2)cc1` the value was -4.3%; for `COc1ccccc1N1CCN(CC(=O)Nc2ccnn2C2CCCC2)CC1`, 21.7%; for `CC(=O)Nc1ccc(C(=O)NNC(=O)CCCCC(=O)NNC(=O)c2ccc(NC(C)=O)cc2)cc1`, -0.231%. Regarding `Cc1cc(=O)[nH]c(N/N=C/c2ccc3c(c2)OCCO3)n1`, the inhibition was 17.8%.

Turning to `CN(CC(=O)NC1CCCC1)S(=O)(=O)c1cnc[nH]1`, the inhibition is -4.3%. `c1ccc2c(CSCc3nc4ccccc4[nH]3)cccc2c1`: the inhibition is 98.7% (active).

Consider `Cc1cccn2cc(-c3cccc(S(=O)(=O)N4CCCCC4)c3)nc12`, for which the inhibition was 90.9% (active).

For the compound `CC(C)C[C@H](NC(=O)N1CCn2c1nc1ccccc12)C(=O)NC1CC1`, the inhibition was -10.7%. For `CC(=O)Nc1ccc(S(=O)(=O)NCCC(=O)N2CCN(c3ccccc3Cl)CC2)cc1` the value was 0.296%; for `Cc1cc(C(=O)O)ccc1[N+](=O)[O-]`, -8.6%. Take `O=S1(=O)CC/C(=N\Nc2ccc(F)cc2)c2ccsc21`: the inhibition is 98.3% (active).

For the compound `Cc1nc2ccccc2c(=O)n1NC(=O)c1ccccc1`, the inhibition is -10.2%. The result for `Cc1ccc(NC(=O)c2cccc(S(=O)(=O)N3CCCc4ccccc43)c2)nc1` reads -1.14%; that for `CCOC(=O)c1cc(C)nc(S(C)(=O)=O)c1C#N`, 15.5%. For the compound `COc1ccc(N2CCN(S(=O)(=O)c3ccc4c(c3)N(C(C)=O)CCO4)CC2)cc1`, the inhibition is 89.8% (active). Regarding `Cc1c(NC(=O)CSCc2ccccc2)cccc1C(=O)O`, the inhibition is -23.6%. Turning to `OCCNc1nc(Nc2ccc(Cl)c(Cl)c2)nc2ccccc12`, the inhibition is 19.6%.

For `CNS(=O)(=O)c1cccc(C(=O)OCCCC(=O)c2ccccc2)c1`, the inhibition was 1.28%. For `Cc1nn(Cc2ccccc2)c(C)c1C(=O)N1CCN(CC(=O)Nc2ccccc2Cl)CC1`, the inhibition was -4.78%. Turning to `Cc1ccc(-c2csc(NC(=O)c3cnccn3)n2)cc1C`, the inhibition was -0.38%. For `Cc1[nH]c2ccccc2c1C(=O)CSCC(=O)O` the value was 98.3% (active).

Consider `CCOC(=O)c1sc(N)c(C#N)c1COC(=O)C1=COCCO1`, for which the inhibition was -1.4%. The result for `CCN1CCN(Cc2nc3c(c(=O)n(C)c(=O)n3C)n2CC(=O)c2ccccc2)CC1` reads 98.2% (active); that for `Cc1ccc(NC(=O)C2CCC(C(C)(C)C)CC2)cc1S(=O)(=O)N1CCOCC1` (stereo not drawn), -0.467%.
